Pf Dd2 inh: qHTS Primary assay for Inhibitors of Plasmodium falciparum Dd2 growth in vitro; Potency, µM (doses to about 28.9 µM), for inactives: top-dose activity, negative = inhibition, hits mostly inhibitors; P. falciparum Dd2 growth, SYBR Green, 72 h; 120,000 compounds, 4.3% hits; AID 1347417, 2020; active = well fitted inhibition curve with a large enough effect;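 note: plate controls were DMSO vehicle for no effect and reference drug for full effect; nearly all actives have a fitted effect of over 65% in size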
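Readout: SYBR Green fluorescence, 485 nm excitation, 535 nm emission, after ~16 h lysis at 37C. Before that, Dd2-infected red cells (2.5% hematocrit) grew 72 h with compound, 29 uM top final concentration.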
* = called active by the depositor; i = inactive; ! = a repeat was not active; [ ] = another dose, or the depositor's remark. This is one part of a sample in which hits are shown more often than they occur. Potency is the fitted concentration of half-maximal effect.

SMILES | Pf Dd2 inh
Cc1nnc(N2CCC(C(=O)NC3CCC(C)CC3)CC2)c2nn(-c3ccc(Cl)cc3)c(C)c12 (configuration not stated) | 3%
COCC1CN(S(=O)(=O)c2cc(Cl)ccc2OC)CC12CCNCC2 (configuration not stated) | -25%
NS(=O)(=O)c1ccc(C(=O)N2C[C@@H](CN3CCCCC3)[C@@H](CO)C2)cc1 | -16%
COc1ccc(-c2noc(-c3cccn3CC(=O)N3CCOc4ccc(C)cc43)n2)cc1F | 4µM*
CC1=C[C@@H](CN2CCN(c3ccccc3)CC2)[C@H](C(C)C)C[C@H]1Cc1nnc(-c2cncn2C)o1 | 4µM*
Cn1cc(CCC(=O)NCc2ccc(Cl)cc2)c2ccccc21 | 29%
O=C(Nc1ccc2c(c1)OCCO2)C1CCN(C(=O)N2CC3CC(C2)[C@H]2CCCC(=O)N2C3)CC1 (some centres not stated) | i
COC[C@H]1CCCN1Cc1nc(C2(O)CCN(C(=O)Nc3ccc(F)cc3)CC2)cs1 | -21%
Cc1ccccc1CNC(=O)c1ccc2c(c1)N(Cc1ccccc1)CCS2 | 4%
O=C(N[C@H]1[C@H](O)[C@H](O)C[C@@H]1c1cncnc1)c1ccc(C(F)(F)F)cc1 | 2%[44.1 µM]
COc1cc(Cl)c(C)cc1NC(=O)CN1c2ccccc2S(=O)(=O)c2ccccc21 | -7%
C[C@H](C(=O)N1Cc2ccccc2CC2(CCN(Cc3ccncc3)C2)C1)c1ccccc1 (some centres not stated) | 10µM*
Cc1noc(C)c1Cc1ccc(C(=O)NCC2Cn3cccc3C(=O)N2C)o1 (configuration not stated) | 17%
Cc1cc(CNC(=O)c2cc(-c3ccccc3)cc3c2OCCN3C)no1 | i
CC(Cn1cccn1)C(=O)N1CCc2[nH]nc(-c3ccc(Cl)cc3)c2C1 (configuration not stated) | i
Cc1cccc(NC(=O)CC2Nc3cccc4cccc(c34)NC2=O)c1 (configuration not stated) | 21%
COCCCNc1oc(-c2ccc(COc3ccccc3C)o2)nc1C#N | -27%
CCc1cn(C[C@H](NC(=O)Cc2ccccc2)C(=O)O)c(=O)[nH]c1=O | 16%[44.1 µM]
Cc1noc(-c2cn(C3CCN(C(=O)C4(c5ccccc5)CC4)CC3)nn2)n1 | 12%
CCCn1c(C)cnc1CC1CCCN(S(=O)(=O)c2cn(C)cn2)C1 (configuration not stated) | -9%
CN(C)C(=O)c1cccnc1OC1CCN(C(=O)Nc2ccc(F)cc2F)C1 (configuration not stated) | -2%
CCOc1cc(C2C(C(=O)Nc3ccccc3)=C(C)Nc3ncnn32)cc(Br)c1O (configuration not stated) | 2%
COCCn1c(SCC(=O)c2c(C)[nH]c3ccccc23)nc2cc(C(=O)NC(C)C)ccc2c1=O | -27%
Cc1ccc(C)c(N2CCN(C(=O)c3ccc4c(=O)n(CCc5ccccc5)c(=O)[nH]c4c3)CC2)c1 | -24%
CN1CCCC(CN(CCc2ccccc2)C(=O)c2cc[n+]([O-])cc2)C1 (configuration not stated) | -16%
SMILES | Pf Dd2 inh
CC[C@H]1CN(Cc2ccncc2)CC[C@H]1CC(=O)N1CCC(C(=O)OC)CC1 | 8%[44.1 µM]
Cc1ccc2nc(C3CCN(Cc4cccc(-c5cccnc5)c4)CC3)[nH]c(=O)c2c1 | 8.9µM*!
NC1(C(=O)N2CCCC(N3CCN(Cc4ccc5c(c4)OCO5)CC3)C2)CC1 (configuration not stated) | -17%
O=[S+]([O-])(c1ccccc1)N1CC2(CCCN2Cc2cccnc2)Cc2ccccc21 (configuration not stated) | 11µM*
CCC(C)NC(=O)c1sc2nc(C)c(C(=O)Nc3ccc(C)cc3C)c(-c3ccccc3Cl)c2c1N (configuration not stated) | 3.2µM*
Cc1ccc(C(=O)N2C[C@@H](Oc3ccccc3)C[C@H]2C(=O)N2CCOCC2)cn1 | 2%
Cc1ccsc1C(=O)NC1CCN(C(=O)N2CC3CC(C2)[C@H]2CCCC(=O)N2C3)CC1 (some centres not stated) | -24%
COc1ccc(CNC(=O)Nc2cn(CC(C)C)c(=O)c3ccccc23)c(OC)c1 | i
Clc1ccc(-c2cnc([C@@H]3COCCN3C3CCCCC3)[nH]2)cc1 | -27%[44.1 µM]
COc1cc(C2C(C(=O)Nc3ccccc3)=C(C)Nc3nc(SCc4ccccc4F)nn32)cc(OC)c1OC (configuration not stated) | 3%
CCC1=C(c2ccc(C)cc2)S(=O)(=O)N=C1N1CCC(C(=O)NCCc2ccc(Cl)cc2)CC1 | 8.9µM*
O=C(c1ccc(Cl)cc1)N1CCC2(CC1)C(=O)NCN2Cc1ccccc1 | 4%
Cc1oc2ccn(Cc3cccc(F)c3)c(=O)c2c1C(=O)N(C)Cc1ccccc1 | i
Fc1ccc(/C=C/CN2CCC(n3cc(C4CCCC4)nn3)CC2)cc1 | i
COCc1nc(C2CCCN(C(=O)c3ccc(C)cc3)C2)no1 (configuration not stated) | 39%
Cc1cccnc1C(C)NC(=O)C1(Oc2ccc(Cl)cc2)CCNCC1 (configuration not stated) | -15%
Cc1ccc(S(=O)(=O)NC[C@H]2OC[C@@H](NC3CCNCC3)[C@@H]2O)cc1 | 25%
CCN(CC)C(=O)c1ccccc1NC(=O)c1cccc(S(=O)(=O)N2CCC(C)CC2)c1 | 52%[5.79 µM]
Cc1ccccc1CNC(=O)C1CCN(C(=O)N2CC3CC(C2)[C@H]2CCCC(=O)N2C3)CC1 (some centres not stated) | i
COC1CCN(C(=O)c2cnc3c(c2)N(Cc2ccccc2)CCC3)CC1 | -9%[44.1 µM]
COc1cccc(CN2CCC3(CC2)CC(O)CCO3)c1OC (configuration not stated) | -13%
COc1cc(Cl)c(C)cc1NC(=O)Cn1cccc1-c1nc(-c2ccc(F)cc2)no1 | -17%
O=C1CC(c2ccccc2)N(C(=O)CNC(=O)Cn2c(=O)oc3ccccc32)CCCCCN1 (configuration not stated) | -22%
Cc1ccc(-c2nnc(Nc3cccc(C(F)(F)F)c3)c3ccccc23)cc1S(=O)(=O)N1CCOCC1 | 10µM*
O=C(Nc1ccccc1)Nc1cccc(-c2nnc3n2CCCC3)c1 | i
SMILES | Pf Dd2 inh
CC1(C(=O)N2CCC(c3ccccc3)CC2)CCc2cnc(Nc3ccncc3)nc21 (configuration not stated) | 10µM*
O=C(O)CCC(=O)N[C@H]1CCN2C(=O)c3cc(-c4ccc(F)cc4F)ccc3NC(=O)[C@H]12 | 17%
CC(C)C(=O)N1CCC2(CN[S+](=O)([O-])c3cnccc3O2)C1 (configuration not stated) | 4%
O=C(Nc1ccc([C@@H](O)[C@H]2COCC(=O)N2Cc2ccccn2)cc1)C1CCCC1 | 1%[44.1 µM]
O=C(CCC1CCCN(Cc2cccn2-c2ccccn2)C1)Nc1ccccc1F (configuration not stated) | 7.9µM*
O=C(NCC1CC1)C1CN(c2ccccc2)C(=O)N1 (configuration not stated) | 2%[44.1 µM]
COc1ccc(CNC(=O)C[C@@H]2c3nc(NC(=O)c4cccs4)sc3C[C@@H]3[C@](C)(CO)[C@H](O)CC[C@]32C)cc1 | 4µM*
O=C(COc1ccc(-c2nnc3n2CCCC3)cc1)NCc1ccc2c(c1)OCO2 | 10µM*
Fc1ccccc1N1CCN(c2ncc3c(n2)CCN(Cc2ccc(Br)s2)C3)CC1 | -9%
COc1ccc(C(N)CC(=O)N2CCC3(CC2)CN(C)C(=O)O3)cc1OC (configuration not stated) | -10%
Cc1ccc(F)c(NC(=O)C2CN(S(=O)(=O)C3CC3)CC23CCCCC3)c1 (configuration not stated) | -1%
CN1C(=O)C2(CCN(Cc3cccc4ccccc34)C2)c2ccccc21 (configuration not stated) | 13µM*
NC(=O)c1ccccc1OCC(=O)N1CC(CNc2ccccc2)C2(C1)CN(c1ccccc1)C2 (configuration not stated) | -15%
Cc1ccccc1OCC(=O)Nc1ccc2nc(SCC(=O)N(C)c3ccccc3)sc2c1 | -28%
CC(C)CCNC(=O)CC1Sc2ncccc2N(CC(C)C)C1=O (configuration not stated) | -1%

Compound activity: PubChem, National Center for Advancing Translational Sciences (NCATS)
